Vaccinia Venus: inhibitors of vaccinia virus (Venus reporter). Vaccinia virus Venus reporter expression, fluorescence. AID 720580. 330,000 tested, 0.46% active. Potency, µM (doses to about 36.5 µM), inactives show at the highest dose activity change, negative = inhibition, most hits filed as inhibitors; calls by dose curve; tested in A549 cells; further: potency means the concentration at half of the fitted maximal effect; nearly all actives have a fitted effect of over 30% in size
HCMV inh: human cytomegalovirus inhibition; AID 1259415; 410,000 tested, 4.5% active; HFF cells, HCMV-luciferase reporter, 72 h; stronger effect = lower value; activity change, negative = inhibition, % at 57.5 µM; in the data active means activity change below about -60%; inconclusive means no clear call, values can overlap the other calls; inactive means above about -39%
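Inhibition of viral replication was scored as loss of reporter luminescence in HFFs infected with HCMV-luciferase (MOI 1 PFU/cell) for 72 h; compounds tested at 2 doses, normalized to buffer and Salinomycin controls.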
LASV entry inh: blocks Lassa virus binding to or entry into cells. Lassa virus pseudotype entry inhibition, cell reporter. Potency, µM (series often up to 37.9 µM), without a hit: at the highest dose activity change, negative = inhibition, hits mostly inhibitors. 300,000 tested, 1.2% active. AID 540256; calls by dose curve; tested in HEK293 cells; further: potency means the concentration at half of the fitted maximal effect; nearly all actives have a fitted effect of over 50% in size
FMDV antiviral: antivirals against foot and mouth disease virus. 410,000 tested, 1.2% active. Potency, µM (titrated, usually from 57.9 µM), for the others: top-dose activity change, negative = inhibition, actives largely listed as inhibitors. AID 1159524. FMDV antiviral cell-based qHTS; calls by dose curve; tested in HEK293T cells; further: read-out not given here; potency means the concentration at half of the fitted maximal effect; nearly all actives have a fitted effect of over 45% in size
VACV mCherry inh: inhibitors of vaccinia virus infection (mCherry reporter signal); 310,000 tested, 0.63% active; Potency, µM (doses to about 36.5 µM), inactives show at the highest dose activity change, negative = inhibition, most hits filed as inhibitors; Vaccinia virus mCherry reporter infection, fluorescence; calls by dose curve; tested in A549 cells; further: potency means the concentration at half of the fitted maximal effect; nearly all actives have a fitted effect of over 35% in size
Marburg entry inh: Marburg virus entry inhibition. Marburg virus pseudotyped entry inhibition, cell reporter. Potency, µM (highest dose often 37.8 µM), for the others: top-dose activity change, negative = inhibition, hits mostly inhibitors. 300,000 tested, 1.8% active; calls by dose curve; tested in HEK293 cells; further: potency means the concentration at half of the fitted maximal effect
* marks the source's active call; other numbers are inactive results; [ ] = remark or other dose. Compounds with a hit are over-represented: about 6.5% of the library has one in this group of screens. On the % scale 0 is the no-effect control and ±100 the full control effect.

Results for O=C(NCC1(N2CCCCC2)CCCC1)c1cnn(-c2nccc(-c3cccs3)n2)c1C1CC1 ?
Vaccinia Venus: 10%; FMDV antiviral: -8%; VACV mCherry inh: -1%

Results for O=c1[nH]c(CSc2ncccn2)nc2c1cnn2-c1ccccc1 ?
Vaccinia Venus: -5%; HCMV inh: 62; LASV entry inh: 3%; FMDV antiviral: -14%; VACV mCherry inh: -18%; Marburg entry inh: 12%

What do the screens show for `O=C1/C(=N\S(=O)(=O)c2cccs2)C([n+]2cccc(Cc3ccccc3)c2)=C([O-])c2ccccc21`?
Vaccinia Venus: -27%; LASV entry inh: inconclusive; FMDV antiviral: inconclusive; VACV mCherry inh: inconclusive; Marburg entry inh: 2.8µM*

How did CC(C)(C)OC(=O)N1CCC(c2c(C(=O)NCc3ccccn3)cnn2-c2ccccc2Cl)CC1 do in these assays?
Vaccinia Venus: -16%; HCMV inh: inconclusive; LASV entry inh: -16%[46.1 µM]; FMDV antiviral: 9%; VACV mCherry inh: -6%

Results for O=C(C[C@@H]1C=C[C@H](NS(=O)(=O)c2ccccc2F)[C@@H](CO)O1)NCCCN1CCOCC1 ?
Vaccinia Venus: -11%; HCMV inh: inconclusive; FMDV antiviral: -14%; VACV mCherry inh: -2%

Results for CCN(CC(=O)NCc1ccc(F)cc1)C(=O)c1oc2ccccc2c1C ?
Vaccinia Venus: 4%; HCMV inh: -35; LASV entry inh: inconclusive; FMDV antiviral: 34%; VACV mCherry inh: -7%; Marburg entry inh: 8.9µM*

Results for Cc1cccc2nc(-c3cccnc3)c(NCCC(C)C)n12 ?
Vaccinia Venus: -18%; HCMV inh: -30; LASV entry inh: -5%; FMDV antiviral: -26%; VACV mCherry inh: -16%; Marburg entry inh: 15%

How did CC1C(=O)N2CCCc3cc(S(=O)(=O)Nc4ccccc4C(N)=O)cc1c32 (stereo not drawn) do in these assays?
Vaccinia Venus: -15%; HCMV inh: 8; LASV entry inh: 24%; FMDV antiviral: -6%; VACV mCherry inh: -2%; Marburg entry inh: 4%

What do the screens show for `C[C@@H]1CN([C@H](C)CO)C(=O)CCCn2nncc2CO[C@H]1CN(C)S(=O)(=O)c1cccs1`?
Vaccinia Venus: -12%; HCMV inh: -1; FMDV antiviral: -5%; VACV mCherry inh: -2%

What do the screens show for `CC(=O)Nc1ccc(OCC(=O)Nc2ccc(Cl)c(S(=O)(=O)N3CCOCC3)c2)cc1`?
HCMV inh: -71*

How did C=CCc1cccc(/C=C/c2cc(=O)c3ccccc3[nH]2)c1O do in these assays?
Vaccinia Venus: 0%; HCMV inh: 34; LASV entry inh: inconclusive; FMDV antiviral: -8%; VACV mCherry inh: -5%; Marburg entry inh: inconclusive

Results for COc1cnc(-c2ccccn2)nc1Oc1cccc(Cl)c1 ?
Vaccinia Venus: -26%; HCMV inh: -28; LASV entry inh: -4%; FMDV antiviral: -18%; VACV mCherry inh: -21%; Marburg entry inh: inconclusive

Results for Cc1ccc(C)c(Oc2ncnc(N)c2[N+](=O)[O-])c1 ?
Vaccinia Venus: -8%; HCMV inh: inconclusive; LASV entry inh: -7%; FMDV antiviral: -14%; VACV mCherry inh: -2%; Marburg entry inh: 17%

Results for O=c1oc(C2(O)CCCCC2)cc2ccc(-c3ccc4[nH]ccc4c3)cc12 ?
Vaccinia Venus: -25%; HCMV inh: -93*; FMDV antiviral: 11%; VACV mCherry inh: 0.63µM*

Results for CCC1(C2CCN(C(=O)c3ccccc3Cl)CC2)NC(=O)N(CCc2scnc2C)C1=O (stereo not drawn) ?
Vaccinia Venus: -14%; FMDV antiviral: 9%; VACV mCherry inh: inactive

What do the screens show for `CS(=O)(=O)Cc1ccc(C(=O)N(CCc2ccccc2)Cc2ccccc2)cc1`?
HCMV inh: -19; FMDV antiviral: -3%

How did CCn1c(SCC(=O)Nc2nc(-c3ccccc3)cs2)nnc1-c1ccccc1O do in these assays?
Vaccinia Venus: inconclusive; HCMV inh: 1; LASV entry inh: inconclusive; FMDV antiviral: 35µM*; Marburg entry inh: inconclusive

How did COc1cc2ncn(-c3cc(OCc4ccccc4Cl)c(C(N)=O)s3)c2cc1OC do in these assays?
LASV entry inh: 0.63µM*

Results for COCC1CCCN(Cc2cn(Cc3ccccc3)nc2-c2cc3ccccc3o2)C1 (stereo not drawn) ?
Vaccinia Venus: -25%; HCMV inh: -78*; LASV entry inh: inconclusive; FMDV antiviral: -13%; VACV mCherry inh: -21%; Marburg entry inh: 2.5µM*

How did O=C(Nc1ccn(Cc2ccccc2F)n1)c1ccc(COc2ccccc2Cl)cc1 do in these assays?
Vaccinia Venus: inconclusive; HCMV inh: -98*; LASV entry inh: inconclusive; FMDV antiviral: inconclusive; VACV mCherry inh: inconclusive; Marburg entry inh: inconclusive

What do the screens show for `CCOc1ccc(NC(=O)C2CCN(S(C)(=O)=O)CC2)cc1`?
HCMV inh: 30; FMDV antiviral: 0%

How did CCOc1ccc(Nc2sc(C(=O)c3ccc4c(c3)OCO4)c(N)c2S(=O)(=O)c2ccc(C)cc2)cc1 do in these assays?
Vaccinia Venus: 6%; HCMV inh: 0; LASV entry inh: -26%[46.1 µM]; FMDV antiviral: -11%; VACV mCherry inh: -11%

How did CC(C)c1ccc(NC(=O)c2csnn2)cc1 do in these assays?
HCMV inh: 85; LASV entry inh: 9.2µM*; FMDV antiviral: -2%; Marburg entry inh: inconclusive

How did C=CCc1cccc(/C=N/NC(=O)CNc2ccccc2)c1O do in these assays?
Vaccinia Venus: inconclusive; HCMV inh: -99*; LASV entry inh: inconclusive; FMDV antiviral: 14%; Marburg entry inh: inconclusive

Results for CCN(CC)S(=O)(=O)c1ccc(C)c(NC(=S)Nc2cccc(S(=O)(=O)N3CCCCCC3)c2)c1 ?
Vaccinia Venus: -20%; HCMV inh: -77*; LASV entry inh: inconclusive; FMDV antiviral: inconclusive; VACV mCherry inh: inactive; Marburg entry inh: inconclusive

How did COc1cc2cc(C(=O)N3CC(COS(C)(=O)=O)c4ccc(O)cc43)[nH]c2c(OC)c1OC (stereo not drawn) do in these assays?
Vaccinia Venus: 35µM*; LASV entry inh: inconclusive; FMDV antiviral: 6.3µM*; VACV mCherry inh: inconclusive; Marburg entry inh: inconclusive

What do the screens show for `CCCN(CC(=O)Nc1ccccc1C)C(=O)CCl`?
Vaccinia Venus: 4.5µM*; HCMV inh: -99*; LASV entry inh: inconclusive; FMDV antiviral: 13µM*; VACV mCherry inh: 4.5µM*; Marburg entry inh: inconclusive

How did CCn1cc(/C=C(\NC(=O)c2cc(OC)c(OC)c(OC)c2)C(=O)NCCCn2ccnc2)c2ccccc21 do in these assays?
Vaccinia Venus: 8%; HCMV inh: -104*; LASV entry inh: 9%[46.1 µM]; FMDV antiviral: -12%; VACV mCherry inh: 2%; Marburg entry inh: inconclusive

How did Cc1ccc2nc(CSc3nnc(NC(=O)COc4ccccc4F)s3)cc(=O)n2c1 do in these assays?
Vaccinia Venus: -8%; HCMV inh: -12; LASV entry inh: 12%[46.1 µM]; FMDV antiviral: 2%; VACV mCherry inh: -3%

Results for COC(=O)[C@@H]1C[C@@]23C(=NN=C(SC)C2Nc2ccccc23)N1C(C)=O (stereo partly drawn) ?
Marburg entry inh: -23%[14.2 µM]

What do the screens show for `CC(C)CNC(=O)COC(=O)CNC(=O)c1cc(Cl)cc([N+](=O)[O-])c1`?
Vaccinia Venus: 0%; HCMV inh: 47; LASV entry inh: -6%; FMDV antiviral: -12%; VACV mCherry inh: -14%; Marburg entry inh: 7%
